Measured values taken from PubChem BioAssay AID1159580 (chemical genetic matrix, 2015).
Where “and” joins values, the source holds several entries; their conditions need not be identical. Equal values may be shown once. Among all 5,500 compounds or so, about 2,000 (36%) were called active. About 18% were inconclusive and are not listed. No stated cut-off is given here; in the data, active means normalized growth mostly below about 0.91 (no sharp cut-off); inconclusive means no clear call, values can overlap the other calls; inactive means mostly above about 0.92. Some of the results follow.

Test: chemical genetic growth profiling, strain panel (AID 1159580);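 further: tested at 20 µM; growth read once vehicle control cultures reached saturation at 30 °C; 1 = growth at the plate median or of vehicle wells; lower values mean less growth of the strain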
Conditions: S. cerevisiae deletion strains, growth OD

Measured: normalized growth

NCC1CCC(C(=O)O)CC1 (stereo not drawn)
inactive: locus YAL021C, strain ccr4, hits give low values 1 | locus YAL026C, strain drs2, hits give low values 0.998 | locus YAL030W, strain snc1, hits give low values 1 | locus YBL061C, strain skt5, hits give low values 0.979 | locus YBR009C, strain hhf1, hits give low values 0.992 | locus YBR021W, strain FUR4, hits give low values 0.988 | locus YBR023C, strain chs3, hits give low values 0.992 | locus YBR171W, strain sec66, hits give low values 0.986 | locus YBR229C, strain ROT2, hits give low values 1 | locus YBR231C, strain swc5, hits give low values 0.988 | locus YBR279W, strain paf1, hits give low values 1.01 | locus YCL011C, strain gbp2, hits give low values 1 | locus YCL016C, strain dcc1, hits give low values 0.993 | locus YCL029C, strain bik1, hits give low values 0.982 | locus YCL061C, strain MRC1, hits give low values 0.999 | locus YCL069W, strain vba3, hits give low values 0.991 | locus YCR088W, strain abp1, hits give low values 0.989 | locus YDL005C, strain med2, hits give low values 0.974 | locus YDL035C, strain GPR1, hits give low values 0.985 | locus YDL040C, strain nat1, hits give low values 0.972 | locus YDL074C, strain BRE1, hits give low values 1.04 | locus YDL101C, strain DUN1, hits give low values 0.996 | locus YDL134C, strain PPH21, hits give low values 0.985 | locus YDL185W, strain tfp1, hits give low values 0.965 | locus YDL192W, strain arf1, hits give low values 0.994 | locus YDR001C, strain nth1, hits give low values 0.987 | locus YDR069C, strain doa4, hits give low values 0.984 | locus YDR101C, strain arx1, hits give low values 1 | locus YDR137W, strain rgp1, hits give low values 1 | locus YDR150W, strain NUM1, hits give low values 0.986 | locus YDR159W, strain sac3, hits give low values 0.974 | locus YDR162C, strain NBP2, hits give low values 0.973 | locus YDR195W, strain ref2 0.956 | locus YDR297W, strain sur2, hits give low values 0.973 | locus YDR318W, strain mcm21, hits give low values 0.978 | locus YDR334W, strain swr1, hits give low values 1.01 | locus YDR335W, strain msn5, hits give low values 1 | locus YDR388W, hits give low values 0.999 | locus YDR392W, strain spt3, hits give low values 1 | locus YDR502C, strain sam2, hits give low values 0.996 | locus YEL003W, strain gim4, hits give low values 0.995 | locus YEL037C, strain rad23, hits give low values 0.991 | locus YEL061C, strain CIN8 (second series), hits give low values 1 | locus YEL061C, strain CIN8, hits give low values 1 | locus YER015W, strain faa2, hits give low values 0.987 | locus YER016W, strain bim1, hits give low values 0.971 | locus YER110C, hits give low values 0.988 | locus YER111C, strain swi4, hits give low values 0.978 | locus YER155C, strain BEM2 (second series), hits give low values 0.974 | locus YER155C, strain BEM2, hits give low values 0.995 | locus YER167W, strain BCK2, hits give low values 0.997 | locus YFR010W, strain ubp6, hits give low values 0.99 | locus YGL078C, strain dbp3, hits give low values 0.998 | locus YGL086W, strain mad1, hits give low values 1 | locus YGL173C, strain kem1, hits give low values 0.974 | locus YGL227W, strain vid30, hits give low values 0.998 | locus YGL240W, strain doc1, hits give low values 0.999 | locus YGL248W, strain PDE1, hits give low values 1.01 | locus YGL253W, strain hxk2, hits give low values 0.977 | locus YGR078C, strain PAC10, hits give low values 1.04 | locus YGR135W, strain pre9, hits give low values 0.96 | locus YGR252W, strain gcn5, hits give low values 1.02 | locus YHR013C, strain ard1, hits give low values 0.979 | locus YHR027C, strain rpn1, hits give low values 0.996 | locus YHR030C, strain SLT2, hits give low values 0.98 and 1.04 | locus YHR079C, strain IRE1 (second series), hits give low values 0.985 | locus YHR079C, strain IRE1, hits give low values 1.06 | locus YHR094C, strain hxt1, hits give low values 0.999 | locus YHR129C, strain ARP1, hits give low values 0.986 | locus YHR142W, strain chs7, hits give low values 0.994 | locus YHR200W, strain rpn10, hits give low values 0.973 | locus YIL066C, strain RNR3, hits give low values 1 | locus YIL073C, strain SPO22, hits give low values 0.909 | locus YIL125W, strain kgd1, hits give low values 0.995 | locus YIR030C, strain dcg1, hits give low values 0.987 | locus YJL092W, strain hpr5, hits give low values 0.986 | locus YJL095W, strain BCK1 (second series), hits give low values 0.986 | locus YJL095W, strain BCK1, hits give low values 1.04 and 1.01 | locus YJL115W, strain asf1, hits give low values 0.98 | locus YJL129C, strain trk1, hits give low values 0.997 | locus YJL134W, strain LCB3, hits give low values 0.997 | locus YJL154C, strain vps35, hits give low values 0.988 | locus YJL164C, strain tpk1, hits give low values 0.985 | locus YJL166W, strain qcr8, hits give low values 0.983 | locus YJL168C, strain set2, hits give low values 0.999 | locus YJL187C, strain SWE1 (second series), hits give low values 1.02 | locus YJR043C, strain POL32, hits give low values 1 | locus YJR066W, strain TOR1, hits give low values 0.98
